Screen size: about 6,200 compounds; about 2,900 (47%) were called active. The set was probably picked from earlier hits. The list shows a part of the results. Values without a mark were called inactive. Cut-off read from the data, not from the text of the source: active = inhibition above about 50%; inactive = the rest.
Experiment: Mycobacterium tuberculosis growth inhibition, primary screen (AID 1259343)
Conditions: inhibition: at 10 µM, hits give high values; outcome: 10 uM

Compound | inhibition
Cc1cc(=O)[nH]c(-n2nc(-c3cccs3)cc2NC(=O)C2CC2)n1 | 2.59%
CCOc1ccc(N2C(=O)CSC2c2ccccc2N)cc1 (stereo unspecified) | 90.3% (active)
O=S(=O)(NC1CCCc2ccccc21)c1ccc(Br)cc1 (stereo unspecified) | 10.2%
Cc1cccc(-c2nc(C)c(Cc3ccccc3)c(N3CCNCC3)n2)c1 | 101% (active)
COc1cc(NC(=O)c2ccc(Cl)s2)cc(OC)c1 | 3.54%
CC(C)Oc1ccc(Nc2nccc3[nH]c(-c4ccccc4)cc23)cc1 | 92.6% (active)
COc1ccc(OCCOc2ccc(Cl)c(C)c2)cc1 | 80.7% (active)
CC1CCN(S(=O)(=O)NC(C)c2ccc(F)cc2)CC1 (stereo unspecified) | 17.4%
CC(=O)c1ccc(OCCOc2ccc(C#N)cc2)cc1 | 101% (active)
Nc1cccc2c(Oc3ccc([N+](=O)[O-])cc3)cccc12 | 68.4% (active)
COc1ccc(Cc2n[nH]c(=S)o2)cc1 | 101% (active)
Cc1ccn2c(=O)nc(SCc3cccc(Cl)c3)nc2c1 | 86.3% (active)
CCCC(=O)Oc1c(S(=O)(=O)c2ccc([N+](=O)[O-])cc2)c(C)nn1-c1ccccc1 | 28.6%
Cn1c(=S)[nH]c2scc(-c3cccs3)c2c1=O | -21.9%
COc1cccc(OCc2n[nH]c(=S)o2)c1 | 79.7% (active)
Cc1cccn2c(NC(C)(C)CC(C)(C)C)c(-c3cccc(OC(=O)c4cccc5ccccc45)c3)nc12 | 9.87%
O=C(CS(=O)CCOc1cccc(Br)c1)NCC1CCCCC1 (stereo unspecified) | 12.5%
CC(NC(=O)C1=NNC(=O)CC1)C1CC2CCC1C2 (stereo unspecified) | 27.1%
CCc1ccc(N2C(=O)C3N=NN(Cc4nc(-c5cccc(Cl)c5)oc4C)C3C2=O)cc1 (stereo unspecified) | 83.4% (active)
CC(O)c1cccc(OCc2ccc(S(=O)(=O)C(F)F)cc2)c1 (stereo unspecified) | 88.2% (active)
CCN(CC1COc2ccccc2O1)C(=O)NCc1sccc1C (stereo unspecified) | -23.5%
Cc1nccc(-c2ccc(NC(=O)/C=C/c3csc(C)n3)cc2)n1 | 86.2% (active)
CC(C)CSc1nnc(-c2cccc([N+](=O)[O-])c2)o1 | 97.8% (active)
CN(CC(=O)c1cccc(Br)c1)C1CCCCC1 | 13.2%
CN=c1scc(-c2ccc(OC(F)F)cc2)n1N=Cc1cccc(O)c1O | 98.9% (active)
N#CC(C(=O)C1COc2ccccc2O1)c1nc2ccccc2s1 (stereo unspecified) | 19%

Compound | inhibition
COc1ccc(CNC(=O)c2ccc(Br)cn2)cc1 | 14.4%
Cc1csc(NC(=O)COc2c(C)cc(Cl)cc2C)n1 | 73.9% (active)
CC(C)NS(=O)(=O)Cc1ccc(CNC(=O)Nc2ccc(-c3ccccc3)cc2)cc1 | -37.3%
CC1(C)CC(C=Cc2cccs2)=Nc2ccccc2S1 | -37.6%
COCc1ccc(CN2CCC(C(=O)Nc3ccc(Oc4ccccc4F)cc3)CC2)o1 | inactive
O=S(=O)(Nc1ccc(Cl)cc1)c1ccc(Cl)s1 | -18.5%
Cc1ccc(CSc2nc(CC(=O)NCCC(C)C)cs2)cc1 | 5.27%
Nc1ccc2oc(-c3cncc(Br)c3)nc2c1 | 7.61%
CCOc1ccc(OCCOc2ccc(Cl)cc2)cc1 | 93.8% (active)
Cc1ccc(C)c(Oc2cc(-n3ncc(Cl)c(Cl)c3=O)nc(C)n2)c1 | 101% (active)
C/C(Cl)=C\COc1cc(C)nc2ccc(Br)cc12 | 99.8% (active)
O=C1CC(c2ccc(Br)s2)c2cnn(C3CCCC3)c2N1 (stereo unspecified) | 31.2%
CCc1ccccc1Oc1nc(NC(C)C)nc2ccsc12 | 31.8%
Cc1ccc(CSc2nc(CC(=O)NC(C)C)cs2)cc1 | 69.6% (active)
O=C1C(=O)N(C2CCCC2)C(=O)N1CC1CCCCC1 | -11.3%
O=C(c1ccc2c(c1)OCO2)C1CCCN(Cc2c(F)cccc2Cl)C1 (stereo unspecified) | -16.5%
CCN1CCc2c(sc(NC(=O)c3ccc(OC)c(OC)c3)c2-c2nc3ccccc3s2)C1 | 28.1%
Cn1ccc(NC(=O)c2cc3c(s2)CCC(C(C)(C)C)C3)n1 (stereo unspecified) | 49.2%
BrC12CC3CC(C1)CC(c1nnc(-c4ccco4)o1)(C3)C2 | 23.4%
COc1ccc(Br)cc1S(=O)(=O)Oc1ccc2ccccc2c1 | 95.9% (active)
c1ccc(-c2ccc(CCC3CCN(Cc4cccs4)CC3)cc2)cc1 | 43.2%
Clc1ccccc1CSc1nnc(-c2ccc[nH]2)o1 | -6.43%
CC(OC(=O)c1ccc([N+](=O)[O-])o1)C(=O)Nc1ccccc1OC(F)F (stereo unspecified) | 101% (active)
Clc1ccc(C=Nc2ccc3c(c2)OCO3)cc1 | 82.9% (active)
O=S(=O)(NC1CCN(C2CC2)CC1)c1cc(Cl)cc(Cl)c1 | 4.16%
